The text below walks through data of PubChem BioAssay (NCI).

Experiment in all cases: NCI-60 one-dose screen, 48 h (100 = growth as untreated, 0 = no growth, -100 = all killed)
What all share (conditions): 10 µM unless noted

Experiment [1] deals with NCI-H226 lung.
Experiment [2] concerns NCI-H322M lung.
The subject of experiment [3] is HOP-62 NSCLC.
In experiment [4] the test system is NCI-H460 lung.
The subject of experiment [5] is HOP-92 NSCLC.
Experiment [6] deals with NCI-H522 lung.
Experiment [7] relates to A549/ATCC NSCLC.
The test system of experiment [8] is 786-0 renal.
Experiment [9] deals with COLO 205 colon.

The structures appear in SMILES notation. Several values for one entry are separate records, joined by “and”; a condition that tells them apart may be missing. Equal values may be shown once. This is part of a sample that, as a whole, favours compounds with a hit. Of some 83,000 tested, about 20% had one in any assay.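 Compound tested at a single concentration for 48 hours in 96-well plates; a percent growth value below 10 was scored as active.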 Activity calls are given as the source filed them.

Consider `CCCCOC1NC(=O)NC(=O)C1(F)C(=O)OCC` (stereo not given), for which the growth in experiment [1] is 101% (inactive) and 102% (inactive); in experiment [2], 74% (inactive) and 67.9% (inactive); in experiment [3], 76.9% (inactive) and 43.3% (inactive); in [4], 47.2% (inactive) and 25.6% (inactive); in experiment [5], 67.6% (inactive) and 85.6% (inactive); in experiment [6], 80.1% (inactive). The growth in [7] is 48.8% (inactive) and 46.3% (inactive); in experiment [8], 93% (inactive) and 67.6% (inactive); in [9] it was 61.7% (inactive) and 53.9% (inactive).

As for `O=C1C=CC(n2cc(F)c(=O)[nH]c2=O)O1` (stereo not given), the growth was 86% (inactive) in [1]; 67.4% (inactive) in experiment [2]; 79.5% (inactive) in [3]; 19.4% (inactive) in [4]; 112% (inactive) in [5]; 76.2% (inactive) in [6]. The growth in experiment [7] is 50.7% (inactive); in experiment [8], 70.9% (inactive); in experiment [9], 59.4% (inactive).

Take `COCCCNC1=C(C#N)C(=O)NC(c2cccs2)S1` (stereo not given): the growth in [1] is 98.4% (inactive); in experiment [2] it was 95.4% (inactive); in [3] it was 99.9% (inactive); in experiment [4] it was 99.2% (inactive); in [5], 107% (inactive); in experiment [6], 127% (inactive). Also, the values for the growth in [7] and in [8] were 103% (inactive) and 106% (inactive), respectively.

For `COc1cc2c(cc1O)C(=O)CCCC2`, the growth in experiment [1] was 102% (inactive); in experiment [2], 102% (inactive); in experiment [3], 91.5% (inactive); in experiment [4], 103% (inactive); in experiment [5] it was 82.9% (inactive); in [6] it was 70.6% (inactive). Moreover, the growth in experiment [7] is 110% (inactive); in experiment [8] it was 94.9% (inactive); in experiment [9], 143% (inactive).

As to `Cc1cc2nc3ccc(=[N+](C)C)cc-3sc2cc1N`, the growth in experiment [1] was 43.3% (inactive) and 58.9% (inactive); in [2], 22.6% (inactive) and 38.3% (inactive); in experiment [3] it was 0.425% (active) and 42.7% (inactive); in experiment [4], 6.67% (active) and 7.84% (active); in experiment [5], 43.1% (inactive) and 8.68% (active); in experiment [6], -55.4% (active) and 13% (inactive). Also, the growth is 6.81% (active) and 7.05% (active) in experiment [7]; 39.4% (inactive) and 35.9% (inactive) in experiment [8]; -68.6% (active) and -23.5% (active) in experiment [9].

On to `O=C(NC(CSSCC(NC(=O)OCc1ccccc1)C(=O)O)C(=O)O)OCc1ccccc1` (stereo not given), for which the growth in [1] is 86.1% (inactive); in experiment [2], 92.9% (inactive) and 102% (inactive); in experiment [3], 95% (inactive) and 81.8% (inactive); in experiment [4] it was 95% (inactive) and 107% (inactive); in experiment [5], 63.8% (inactive) and 78.5% (inactive); in experiment [6], 70.3% (inactive). Moreover, the growth in experiment [7] is 80.5% (inactive); in experiment [8], 91.2% (inactive) and 91.1% (inactive); in experiment [9] it was 96.4% (inactive) and 91.5% (inactive).

For the compound `CCNC1=CC(=O)c2ncccc2C1=O`, the growth was 33.9% (inactive) in experiment [1]; 13.9% (inactive) in experiment [2]; -42.5% (active) in [3]; -78.3% (active) in experiment [4]; 145% (inactive) in experiment [5]; -46.3% (active) in [6]. Further, the growth in experiment [7] is -54.8% (active); in [8], 83.6% (inactive); in [9] it was -62.5% (active).

Take `CC(=O)c1cccc(OC(=O)c2ccccc2)c1`: the growth is 136% (inactive) in [2]; 104% (inactive) in experiment [3]; 107% (inactive) in experiment [4]; 82.9% (inactive) in [5]; 84.7% (inactive) in experiment [6]; 99% (inactive) in experiment [7]. Moreover, the growth in [8] was 102% (inactive); in experiment [9], 107% (inactive).

As to `O=[N+]([O-])c1ccc(N/N=C/C2CCCCCC2)c([N+](=O)[O-])c1`, the growth in experiment [1] was 101% (inactive); in [2] it was 78.8% (inactive); in [3], 97% (inactive); in experiment [4], 94.6% (inactive); in [5] it was 82.6% (inactive); in [6] it was 78.5% (inactive). Also, the figures for the growth in experiment [7], in experiment [8] and in experiment [9] were 79.9% (inactive), 96.7% (inactive) and 94.6% (inactive), respectively.

With `CSc1nc(N)c(N)c(N)n1`, the growth in [1] was 91.9% (inactive); in experiment [2] it was 106% (inactive); in [3], 92.6% (inactive); in [4], 104% (inactive); in experiment [6] it was 70.1% (inactive); in [7], 95.1% (inactive). In addition, the growth in experiment [8] was 109% (inactive).

As to `Cc1cc(O)c(C(C)C)cc1N=O`, the growth is 115% (inactive) and 104% (inactive) in [2]; 103% (inactive) and 99.4% (inactive) in experiment [3]; 115% (inactive) in [4]; 79.7% (inactive) in experiment [5]; 93.8% (inactive) and 74.7% (inactive) in experiment [6]; 106% (inactive) and 99.9% (inactive) in experiment [7]. Also, the growth in experiment [8] is 98.6% (inactive) and 103% (inactive); in [9] it was 106% (inactive) and 112% (inactive).

For the compound `CS(=O)(=O)OCC1NC(=O)C(COS(C)(=O)=O)NC1=O` (stereo not given), the growth in experiment [1] is 96.2% (inactive) and 99.2% (inactive); in [2], 98.8% (inactive) and 103% (inactive); in experiment [3] it was 106% (inactive) and 118% (inactive); in experiment [4], 102% (inactive) and 95.9% (inactive); in experiment [5] it was 96.4% (inactive) and 104% (inactive); in experiment [6], 51.3% (inactive) and 50.6% (inactive). Moreover, the growth in experiment [7] is 78.3% (inactive) and 96.4% (inactive); in experiment [8] it was 97.8% (inactive) and 99.1% (inactive); in [9], 128% (inactive) and 135% (inactive).

Take `O=C(NC(=O)c1ccc(F)c(Cl)c1)NC1CC1`: the growth in experiment [1] was 99.6% (inactive) and 90.7% (inactive); in [2], 113% (inactive) and 110% (inactive); in experiment [3] it was 107% (inactive) and 101% (inactive); in [4], 100% (inactive) and 102% (inactive); in [5], 99.8% (inactive); in [6], 75.7% (inactive) and 85.1% (inactive). Further, the growth in experiment [7] is 81.8% (inactive) and 99.2% (inactive); in experiment [8] it was 98.7% (inactive) and 94.1% (inactive); in experiment [9] it was 113% (inactive) and 108% (inactive).

With `O=C1C(=O)c2ccccc2C(O)=C1CC=C(Cl)Cl`, the growth in experiment [1] is 73.4% (inactive) and 63.5% (inactive); in experiment [2] it was 75.8% (inactive) and 58% (inactive); in experiment [3] it was 50.9% (inactive) and 61.3% (inactive); in [4], 17.1% (inactive) and 17.9% (inactive); in experiment [5], 36.4% (inactive) and 87.3% (inactive); in experiment [6], 43.7% (inactive) and 42.1% (inactive). Moreover, the growth was 56% (inactive) and 44.5% (inactive) in experiment [7]; 39.5% (inactive) and 60% (inactive) in experiment [8]; 57.1% (inactive) and 57.7% (inactive) in experiment [9].

For `S=c1ccc2ccccc2[nH]1`, the growth in experiment [1] is 90.2% (inactive) and 104% (inactive); in experiment [2] it was 96.8% (inactive) and 96.2% (inactive); in experiment [3] it was 92.2% (inactive) and 93.3% (inactive); in experiment [4], 107% (inactive); in experiment [5], 86.5% (inactive) and 94.5% (inactive); in experiment [6], 93.3% (inactive) and 89.6% (inactive). The growth in [7] is 95.7% (inactive) and 94.4% (inactive); in experiment [8] it was 107% (inactive) and 106% (inactive); in [9], 94.3% (inactive) and 114% (inactive).

Take `Cc1ccc([N+](=O)[O-])cc1Br`: the growth in [1] is 98.4% (inactive); in experiment [2] it was 111% (inactive); in experiment [3] it was 89.4% (inactive); in [4] it was 94.4% (inactive); in experiment [5], 106% (inactive); in experiment [6], 88% (inactive). Moreover, the results for the growth in [7], in experiment [8] and in experiment [9] were 77.6% (inactive), 96.6% (inactive) and 99.9% (inactive), respectively.

As to `CC(=O)Oc1cc(C)c(OC(C)=O)c(C)c1C`, the growth in experiment [2] was 112% (inactive); in experiment [3] it was 102% (inactive); in experiment [4], 105% (inactive); in [5], 112% (inactive); in experiment [6], 103% (inactive); in [7], 107% (inactive). Besides, the values for the growth in experiment [8] and in experiment [9] were 108% (inactive) and 121% (inactive), respectively.

As to `Cc1onc(-c2c(F)cccc2Cl)c1-c1ncc(-c2ccc(Cl)cc2)o1`, the growth in experiment [2] was 104% (inactive) and 57% (inactive); in experiment [3], 78% (inactive) and 53.4% (inactive); in [4], 29.6% (inactive) and 3.17% (active); in experiment [5], 34.2% (inactive) and 73% (inactive); in [6], 35.1% (inactive); in experiment [7], 53.1% (inactive) and 41.4% (inactive). Moreover, the growth in experiment [8] is 73.9% (inactive) and 31.6% (inactive); in experiment [9] it was 53.5% (inactive) and 43.6% (inactive).
